Tg IFNy HTS = T. gondii growth inhibition with IFN-gamma, primary screen, cell-based; Toxoplasma gondii growth in IFN-gamma-treated host cells; stronger effect = lower value; 69,000 compounds, 3.8% hits; activity change, negative = inhibition, % (test concentration not listed); in the data active = activity change below about -70%, passing the limit was not always enough;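 also: host cells are HeLa cells infected with Toxoplasma gondii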
Numbers without * were called inactive; ! = not confirmed by another sample. This excerpt belongs to a sample that is enriched for hits.

SMILES	Tg IFNy HTS
Cc1ccc(CN2C[C@@H]3OCCN(c4ncccn4)[C@H]3C2)s1	-66
O=C1CC2(CCN(Cc3cccnc3)C2)CN1c1cccnc1 (centres undefined)	5
CC(=O)O[C@@H]1C[C@@]2(C)[C@H](c3ccoc3)C[C@H]3O[C@]32[C@]2(C)C(=O)C(=O)C3C(C)(C)C(=O)C=C[C@]3(C)C12 (some centres undefined)	-83*
CS(=O)(=O)N1CCOC2(COCCN(Cc3ccncc3)C2)C1 (centres undefined)	31
CN(C)CCN1CC[C@H]2[C@@H]1CCN2C(=O)Cc1ccsc1	0
O=C(NCc1ccc(F)cc1)c1c(O)c2cccnc2n(Cc2ccccc2)c1=O	-99*
CC12CC[C@H]3[C@@H](CCC4(O)C[C@H](O)CCC34/C=N/NC(=O)Cc3ccccc3)C1(O)CCC2C1=CC(=O)OC1 (some centres undefined)	-10
COCCN1CCC2(COCc3cnc(N4CCOCC4)nc32)C1 (centres undefined)	-91*
c1ccc2c(c1)C(OCC1CC1)[C@@H]1CNC[C@@H]21 (some centres undefined)	4
CCS(=O)(=O)N1C[C@@H]2c3ccccc3CN[C@@H]2C1	4
O=C(c1ccco1)N1CC2CC(C1)N(CCO)C2 (centres undefined)	15
CN1C(=O)C(C(=O)/C=C/c2ccc(Br)cc2)C2CC1(C)Oc1ccc(Cl)cc12 (centres undefined)	4
CCC(=O)N1CCC2(CC1)C(=O)N(Cc1cccnc1)CCN2C	-2
CCC(C)NC(=O)c1cc2cccnc2n(Cc2ccccc2)c1=O (centres undefined)	9
COc1ccc(/C=C/C(=O)C2C(=O)N(C)C3(C)CC2c2cc(Br)ccc2O3)cc1OC (centres undefined)	-60
CN(C)C(=O)Oc1cc(=O)n(C)c2ccccc12	-21
O=C(Nc1ccc(Cl)cc1)c1cc2cccnc2n(Cc2ccc(F)cc2)c1=O	0
Fc1cnc(N2CCN3C[C@H](OCC4CC4)C[C@@H]3C2)nc1	-3
Clc1ccc(COC(Cn2ccnc2)c2ccc(Cl)cc2Cl)cc1 (centres undefined)	-75*!
Cc1ccc(NC(=O)c2cc3cccnc3n(Cc3ccccc3F)c2=O)cc1Cl	39
Fc1cc(F)c2c(c1)[C@H]1C=CC[C@H]1C(c1cccnc1)N2 (some centres undefined)	-74*
CN1CCC2(CCCN(c3cnccn3)C2)CC1	6
COC(=O)c1ccc(/C=C/C(=O)C2C(=O)N(C)C3(C)CC2c2cc(Cl)ccc2O3)cc1 (centres undefined)	1
CC(C)COC1C2CCC1N(Cc1ccccn1)C2 (centres undefined)	64
CN1CC(C(=O)O)CN2CCN(C(=O)Cc3ccc(F)cc3)CC2C1 (centres undefined)	3
SMILES	Tg IFNy HTS
CN(C(=O)[C@@H](N)Cc1cnc[nH]1)C1Cc2ccccc2C1	65
Cc1ccc(NC(=O)c2cc3cccnc3n(Cc3ccc(Cl)cc3)c2=O)cc1C	37
CC(=O)N1CCCCC12CCNC2 (centres undefined)	-2
CN(C)CCNC(=O)c1cc2cccnc2n(Cc2ccc(F)cc2)c1=O	-40
CCCCCNC(=O)c1cc2cccnc2n(Cc2ccc(F)cc2)c1=O	-40
Cc1ccc(C)c(NC(=O)c2cc3cccnc3n(Cc3ccccc3)c2=O)c1	-1
Fc1cnc(N2CCC3(CCCN3CC3CC3)CC2)nc1	4
OC(c1ccccc1)(c1ccccc1)c1cnc[nH]1	-62
CCCN1CCN(CCN(C)C)c2ncccc2C1	-51
O=C(c1cccs1)N1CCN2CC(OCc3cccnc3)CC2C1 (centres undefined)	-20
Cc1cc(-c2cnc(N3CC4CC(C3)c3cccc(=O)n3C4)nc2-c2cccs2)on1 (centres undefined)	-2
CC12CCC3C4CCCC=C4CCC3C1CCC2O (centres undefined)	-59
CC(C)N1C2CCC1CN(c1ncccn1)C2	104
Cc1ccc(CNC(=O)c2cc3cccnc3n(Cc3ccc(Cl)cc3)c2=O)cc1	30
Cc1cccc(CN2CCC3(CC(C(=O)N(C)C(C)C)=NO3)C2)n1 (centres undefined)	0
COCCN1CCC2(CC1)CN(c1cccnc1)C(=O)CO2	118
Cc1cccc(NC(=O)c2c(O)c3cccnc3n(Cc3ccccc3)c2=O)c1C	15
COc1ccc(NC(=O)c2cc3cccnc3n(Cc3ccc(F)cc3)c2=O)c(OC)c1	-6
O=C(Nc1ccc2c(c1)OCO2)c1cc2cccnc2n(Cc2ccc(F)cc2)c1=O	233
COCc1cncc2c1CCN(S(=O)(=O)c1cn(C)cn1)C2	-17
CC[C@@H]1[C@@H](C)O[C@@](O)([C@@H](C)[C@H](O)[C@H](C)[C@H]2OC(=O)/C=C/C=C/[C@H](C)[C@H]([C@@H](C)[C@@H](O)[C@H](C)[C@@]3(O)C[C@@H](O[C@H]4C[C@H](O)[C@H](O)[C@H](C)O4)[C@H](CC)[C@@H](C)O3)OC(=O)/C=C/C=C/[C@H]2C)C[C@H]1O[C@H]1C[C@H](O)[C@H](O)[C@H](C)O1	-75*
O=C(Nc1cccc(F)c1)c1c(O)c2cccnc2n(Cc2ccccc2)c1=O	107
C[C@]12CCC(=O)C=C1CC[C@@H]1[C@@H]2CC[C@]2(C)C(=O)CC[C@@H]12	47
N#Cc1cccc(CN2CCC3NC(=O)CC32)c1 (centres undefined)	21
COc1ccc(CNC(=O)c2cc3cccnc3n(Cc3ccccc3)c2=O)cc1	-74*
SMILES	Tg IFNy HTS
Cc1cc(C)cc(CN2CC3CNC(C3)C2)c1 (centres undefined)	26
C/C(=C\c1csc(C)n1)[C@H]1C[C@@H]2O[C@]2(C)CCC[C@H](C)[C@H](O)[C@@H](C)C(=O)C(C)(C)[C@H](O)CC(=O)O1	-75*
CCN1C[C@H]2[C@H](OC)CCN(C(=O)c3ncccn3)[C@H]2C1	171
CS(=O)(=O)CC(=O)N1CCCC2(CCNC2)C1 (centres undefined)	4
O=C(Nc1cccc(Cl)c1)OC1CN2CCC1CC2 (centres undefined)	-78*
CC(=O)N1CC(C(=O)O)CN2CCN(Cc3ccncc3)CC2C1 (centres undefined)	-36
C/C1=C/C[C@@H](/C(C)=C/c2csc(C)n2)OC(=O)C[C@H](O)C(C)(C)C(=O)[C@H](C)[C@@H](O)[C@@H](C)CCC1	-60
CN1CCC2(CCN(C(=O)c3ccc[nH]3)CC2)C1	-3
c1cncc(C2CCCN2)c1 (centres undefined)	13
CS(=O)(=O)N1C[C@@H]2c3ccccc3CN[C@@H]2C1	-11
C[C@]12CC[C@H](OC3OC(O)C(O)C(O)C3O)C=C1CCC1C2CC[C@]2(C)[C@@H](c3ccc(=O)oc3)CC[C@]12O (some centres undefined)	-80*
c1cncc(CN2CCC3OCCCC3(COCC3CC3)C2)c1 (centres undefined)	61
COc1cc2cc(c1Cl)N(C)C(=O)C[C@H](OC(=O)C(C)C)[C@]1(C)O[C@H]1[C@H](C)[C@@H]1C[C@@](O)(NC(=O)O1)[C@H](OC)/C=C/C=C(/C)C2	-80*
CCCc1nc(-c2ccccn2)nc(OC(=O)N(C)C)c1Cc1c(F)cccc1Cl	-98*
COc1cccc([C@@H]2CN(CCCn3ccnc3)[C@@H]3C4CCN(CC4)[C@@H]32)c1	-2
COc1ccc(C[C@H]2NC[C@H](O)[C@H]2OC(C)=O)cc1	-75*
CC1CCN(CC(C)(C)CN2C3CCC2CC(O)(c2ccc(F)cc2)C3)CC1 (centres undefined)	8
Cc1noc(C)c1CN1CCC2OCCCC2(COC(C)C)C1 (centres undefined)	4
